{"source": "paper PMC5540273", "about": "(PLoS ONE, 2017);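 also: KINOMEscan kinase panel screen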", "conditions_in_all_cases": "concentration: 1 μM, replicates: in singlicate; n = 1", "key": {"[1]": {"tested_on": "DMPK"}, "[2]": {"tested_on": "T1, DRAK1", "T1 construct": "gene STK17A"}, "[3]": {"tested_on": "T2, DRAK2", "T2 construct": "gene STK17B"}, "[4]": {"tested_on": "DYRK1A"}, "[5]": {"tested_on": "DYRK1B"}, "[6]": {"tested_on": "DYRK2"}, "[7]": {"tested_on": "EGFR"}, "[8]": {"tested_on": "EIF2AK1"}, "[9]": {"tested_on": "EPHA1"}, "[10]": {"tested_on": "EPHA2"}}}
{"molecule": "O=C(Nc1n[nH]c2cc(-c3cccc(F)c3)ccc12)C1CC1", "note": "[SB-735464]", "values": [{"measurement": "%Inh", "setting": "[1]", "value": 0, "unit": "%"}, {"measurement": "%Inh", "setting": "[2]", "value": 7, "unit": "%"}, {"measurement": "%Inh", "setting": "[3]", "value": 0, "unit": "%"}, {"measurement": "%Inh", "setting": "[4]", "value": 10, "unit": "%"}, {"measurement": "%Inh", "setting": "[5]", "value": 0, "unit": "%"}, {"measurement": "%Inh", "setting": "[6]", "value": 16, "unit": "%"}, {"measurement": "%Inh", "setting": "[7]", "value": 0, "unit": "%"}, {"measurement": "%Inh", "setting": "[8]", "value": 0, "unit": "%"}, {"measurement": "%Inh", "setting": "[9]", "value": 25, "unit": "%"}, {"measurement": "%Inh", "setting": "[10]", "value": 0, "unit": "%"}]}
{"molecule": "CN1c2ccc(NCc3ccc(F)cc3)cc2-c2c(cnn2C)S1(=O)=O", "values": [{"measurement": "%Inh", "setting": "[1]", "value": 0, "unit": "%"}, {"measurement": "%Inh", "setting": "[2]", "value": 0, "unit": "%"}, {"measurement": "%Inh", "setting": "[3]", "value": 0, "unit": "%"}, {"measurement": "%Inh", "setting": "[4]", "value": 0, "unit": "%"}, {"measurement": "%Inh", "setting": "[5]", "value": 16, "unit": "%"}, {"measurement": "%Inh", "setting": "[6]", "value": 0, "unit": "%"}, {"measurement": "%Inh", "setting": "[7]", "value": 0, "unit": "%"}, {"measurement": "%Inh", "setting": "[8]", "value": 0, "unit": "%"}, {"measurement": "%Inh", "setting": "[9]", "value": 0, "unit": "%"}, {"measurement": "%Inh", "setting": "[10]", "value": 12, "unit": "%"}]}
{"molecule": "CCc1nc(-c2cccc(C)c2)c(-c2ccnc(NCc3ccccc3)c2)s1", "values": [{"measurement": "%Inh", "setting": "[1]", "value": 0, "unit": "%"}, {"measurement": "%Inh", "setting": "[2]", "value": 2, "unit": "%"}, {"measurement": "%Inh", "setting": "[3]", "value": 16, "unit": "%"}, {"measurement": "%Inh", "setting": "[4]", "value": 0, "unit": "%"}, {"measurement": "%Inh", "setting": "[5]", "value": 23, "unit": "%"}, {"measurement": "%Inh", "setting": "[6]", "value": 2, "unit": "%"}, {"measurement": "%Inh", "setting": "[7]", "value": 0, "unit": "%"}, {"measurement": "%Inh", "setting": "[8]", "value": 0, "unit": "%"}, {"measurement": "%Inh", "setting": "[9]", "value": 0, "unit": "%"}, {"measurement": "%Inh", "setting": "[10]", "value": 1, "unit": "%"}]}
{"molecule": "NS(=O)(=O)c1cccc(-c2ccc3nccc(-c4cccc(S(N)(=O)=O)c4)c3c2)c1", "note": "[GW867253]", "values": [{"measurement": "%Inh", "setting": "[1]", "value": 2, "unit": "%"}, {"measurement": "%Inh", "setting": "[2]", "value": 0, "unit": "%"}, {"measurement": "%Inh", "setting": "[3]", "value": 0, "unit": "%"}, {"measurement": "%Inh", "setting": "[4]", "value": 0, "unit": "%"}, {"measurement": "%Inh", "setting": "[5]", "value": 0, "unit": "%"}, {"measurement": "%Inh", "setting": "[6]", "value": 32, "unit": "%"}, {"measurement": "%Inh", "setting": "[7]", "value": 0, "unit": "%"}, {"measurement": "%Inh", "setting": "[8]", "value": 0, "unit": "%"}, {"measurement": "%Inh", "setting": "[9]", "value": 0, "unit": "%"}, {"measurement": "%Inh", "setting": "[10]", "value": 0, "unit": "%"}]}
{"molecule": "O=c1cc(N2CCOCC2)nc2n(Cc3cccc4ccccc34)ccn12", "note": "[GSK2333389]", "values": [{"measurement": "%Inh", "setting": "[1]", "value": 0, "unit": "%"}, {"measurement": "%Inh", "setting": "[2]", "value": 0, "unit": "%"}, {"measurement": "%Inh", "setting": "[3]", "value": 0, "unit": "%"}, {"measurement": "%Inh", "setting": "[4]", "value": 20, "unit": "%"}, {"measurement": "%Inh", "setting": "[5]", "value": 7, "unit": "%"}, {"measurement": "%Inh", "setting": "[6]", "value": 21, "unit": "%"}, {"measurement": "%Inh", "setting": "[7]", "value": 0, "unit": "%"}, {"measurement": "%Inh", "setting": "[8]", "value": 0, "unit": "%"}, {"measurement": "%Inh", "setting": "[9]", "value": 8, "unit": "%"}, {"measurement": "%Inh", "setting": "[10]", "value": 0, "unit": "%"}]}
